# ALOX12 inh = ALOX12 (human) lipoxygenase inhibition | P18054 | purified 12hLO, xylenol orange hydroperoxide absorbance | Potency, µM (titrated, usually from 108 µM), for inactives: at the top dose activity change, negative = inhibition, hits mostly inhibitors | hit rate 1.1% among 580,000; also: potency is read from the fitted curve at half-maximal effect
# Target sequence (P18054 whole entry, looked up): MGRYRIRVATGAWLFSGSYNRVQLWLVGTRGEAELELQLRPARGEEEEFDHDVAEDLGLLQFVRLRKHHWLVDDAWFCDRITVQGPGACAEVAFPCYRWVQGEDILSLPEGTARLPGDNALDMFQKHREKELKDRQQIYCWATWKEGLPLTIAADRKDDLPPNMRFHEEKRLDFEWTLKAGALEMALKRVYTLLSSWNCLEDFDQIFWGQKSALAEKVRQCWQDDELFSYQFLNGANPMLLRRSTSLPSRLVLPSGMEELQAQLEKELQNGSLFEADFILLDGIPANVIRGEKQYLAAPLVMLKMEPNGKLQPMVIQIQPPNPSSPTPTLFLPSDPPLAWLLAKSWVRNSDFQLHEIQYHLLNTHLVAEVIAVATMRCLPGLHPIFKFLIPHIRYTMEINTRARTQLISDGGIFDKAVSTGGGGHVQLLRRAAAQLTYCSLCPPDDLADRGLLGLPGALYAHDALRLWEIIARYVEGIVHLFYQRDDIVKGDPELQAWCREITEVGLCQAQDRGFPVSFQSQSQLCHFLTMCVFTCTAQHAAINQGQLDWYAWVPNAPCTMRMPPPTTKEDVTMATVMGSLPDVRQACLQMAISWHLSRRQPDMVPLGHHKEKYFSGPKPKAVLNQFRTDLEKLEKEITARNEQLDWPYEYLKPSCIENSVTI
#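 Purified human 12hLO (150 nM final) in 25 mM Hepes, 0.01% Triton X-100, pH 7.0 was preincubated 15 min at room temperature with compound. Then 40 uM arachidonic acid was added, 30 min. Hydroperoxide was read by Fe-XO absorbance ratio 573/405 nm.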
# HT1080NT lethal = kills 2HG-producing HT-1080-NT fibrosarcoma cells; Potency, µM (series often up to 46.1 µM), for the others: at the top dose activity, negative = less viability, actives largely listed as cytotoxic; hit rate 1.6% among 360,000; AID 686970; HT-1080-NT fibrosarcoma viability, CellTiter-Glo ATP luminescence, 48 h;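 also: NT is the 2HG producing partner of a matched IDH1 knockdown line; potency is read from the fitted curve at half-maximal effect; 0% = DMSO-treated cells and -100% = media-only wells without cells; nearly all actives have a fitted effect of over 55% in size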
#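 Viability by CellTiter-Glo luminescence after 48 h compound exposure at 37C of HT-1080-NT cells (750/well, RPMI, 5% FBS). % activity scaled between DMSO wells and medium-only wells, then curve-fitted and categorized by curve class.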
# TDP1 cell noCPT = qHTS for Inhibitors of human tyrosyl-DNA phosphodiesterase 1 (TDP1): qHTS in cells in absence of CPT; AID 686978, 2013; Potency, µM (doses to about 46.2 µM), inactives show at the highest dose activity change, negative = growth inhibition, usual class: inhibitors; hit rate 15% among 420,000; DT40 Tdp1-/- hTDP1 cells, no CPT, ATP luminescence, 48 h; also: potency is read from the fitted curve at half-maximal effect; nearly all actives have a fitted effect of over 55% in size
#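 Cells were dispensed at 400 per well, compounds added by pin tool, plates incubated ≥48 hr at 37 °C, then CellTiter-Glo added for 30 min at room temperature before luminescence reading. Line: DT40 Tdp1-/- complemented with hTDP1; camptothecin omitted.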
# IL-1B inflam inh = blocks inflammasome-driven IL-1 beta release | THP-1 LPS/ATP IL-1B secretion, AlphaLISA, 16 h; hits give low values | activity change, % at 57.5 µM | hit rate 4.7% among 360,000; in the data active = activity change below about -50%; inconclusive = mostly about -30% to -49%
#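 THP-1 cells pretreated 1 hr with compounds (up to 57.5 uM final), then stimulated with LPS (250 ng/mL final) plus ATP (1.25 mM final); secreted IL-1B measured by AlphaLISA after 16 hr, decreased signal indicating inhibition.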
# TDP1 cell CPT = DT40-hTDP1 cell growth loss with CPT; chicken DT40 Tdp1-/-;hTDP1 cells + 20 nM CPT, ATP luminescence, 48 h; Potency, µM (top dose mostly 46.2 µM), without a hit: at the highest dose activity change, negative = growth inhibition, usual class: inhibitors; hit rate 12% among 420,000; AID 686979; also: potency is read from the fitted curve at half-maximal effect; nearly all actives have a fitted effect of over 55% in size
#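 Cell growth measured by CellTiter-Glo luminescence after a minimum 48 h, 37 C compound exposure with 20 nM CPT in Tdp1-knockout DT40 cells stably expressing hTDP1, seeded 400/well; qHTS titration format.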
# HT1080 IDH1KD tx = HT-1080 IDH1 knockdown cell toxicity (counter line); HT-1080 IDH1 knockdown viability, ATP luminescence, 48 h; Potency, µM (doses to about 46.1 µM), without a hit: top-dose activity, negative = toxicity, hits mostly cytotoxic; hit rate 2% among 360,000; AID 686971;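 also: potency is read from the fitted curve at half-maximal effect; 0% = DMSO wells and -100% = cell-free medium wells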
#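 % activity derives from luminescence (CellTiter-Glo), normalised to DMSO and no-cell wells. HT-1080-IDH1KD cells, 750/well, had 48 h compound exposure at 37 °C.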
# Active calls of the source: *; i = inactive; ? = inconclusive; · = no result given; [ ] = another dose, or the depositor's remark. This excerpt belongs to a sample that is enriched for hits. Unless noted, calls follow the shape of the dose curve; as a rule, active = well fitted curve in the direction sought with a large enough effect; inconclusive = small, poorly fitted or top-dose-only effect, or another doubt; inactive = no such curve, though single readings can be large; an effect the other way counts as inactive or inconclusive. Unless noted, % is scaled to controls: 0 for no effect and ±100 for the full control effect.
SMILES,ALOX12 inh,HT1080NT lethal,TDP1 cell noCPT,IL-1B inflam inh,TDP1 cell CPT,HT1080 IDH1KD tx
Cc1ccccc1OCC(=O)Nc1ccc(N2CCN(C(=O)c3ccco3)CC2)cc1,1%,?,21µM*,?,?,-8%
CC(C)(C)CC(=O)NC[C@H]1OC[C@@H](NC2CCC2)[C@@H]1O,1%[176 µM],·,·,·,·,·
CCCc1nc2c([nH]1)c(=O)n(C)c(=O)n2C,6%,?,?,13,-9%,3%
CC(C)NC(=O)CN(C)c1nc(-c2ccncc2)nc2ccccc12,-14%,·,·,·,·,·
COc1ccc(CN2CCC(n3cc[nH]c3=O)CC2)cc1,4%[176 µM],·,·,·,·,·
CCOC(=O)c1sc(-c2ccccc2)cc1N,-8%,11%,-20%,-2,5%,18%
COCCn1c2nc(=O)n(-c3ccccc3)c(=O)c-2nc2ccccc21,-26%,-21%,12µM*,68,?,?
O=C(O)CCNc1cc(N2CCN(C(=O)c3ccco3)CC2)c2noc3c2c1C(=O)c1ccccc1-3,-11%,?,-26%,-71*,-2%,?
CC(C)c1ccccc1NC(=O)CSc1nc2ncccc2[nH]1,19%,·,·,·,·,·
Cc1ccc(OCC(O)CNC(C)c2ccccc2)cc1C (stereo unspecified),-15%,0%,-104%,-23,?,-21%
CCc1c(C)sc2c1CCN(C(=O)Nc1cc(Cl)c(OC)cc1OC)C2c1ccccc1 (stereo unspecified),-17%,·,26µM*,·,?,·
Cc1cccc(Nc2nc(-c3ccc(O)c(O)c3)cs2)n1,28µM*,?,1.6µM*,-4,2.1µM*,?
CNC(=O)c1cc(Oc2ccc(NC(=O)Nc3ccc(Cl)c(C(F)(F)F)c3)cc2)ccn1,11%,?,23µM*,-102*,21µM*,?
N#C/C(=C\c1cn(Cc2ccccc2)c2ccccc12)C(=O)NCc1ccco1,23%,-6%,?,-3,?,-15%
Cc1ccc(F)cc1-c1nc(NC(C)C)nc2cc(-c3ccccc3)sc12,?,-16%,18µM*,?,?,?
Cc1ccc(CS(=O)(=O)c2ccc(C(=O)N3CCN(c4ccccn4)CC3)cc2[N+](=O)[O-])cc1,0%,?,26µM*,?,9.2µM*,?
Cc1ccc(OCc2nnc(SCC(=O)Nc3cccc4ccccc34)n2-c2ccccc2)cc1,0%[57.4 µM],-22%,?,-26,?,-19%
C=CCn1c(COc2ccccc2)nc2ccccc21,9%,3%,23µM*,-13,?,8%
CCCSc1ccc([C@@H]2[C@H]3C(=O)N(CC)C(=O)[C@H]3[C@]3(C(=O)OC)CCCN23)cc1OC,?,3%,?,-8,?,-3%
CN(CCNC(=O)c1nn(C)c2c1COc1ccccc1-2)C1CCCCC1,18%,·,·,·,·,·
CCNC(=O)N1CCCC(c2nn(C)c(=O)n2CC)C1 (stereo unspecified),36%,·,·,·,·,·
O=c1cc(O)c2c(=O)n(Cc3ccccc3)c3ccccc3c2o1,-27%,-15%,23µM*,26,?,-24%
CC1CC(=Cc2ccc([N+](=O)[O-])cc2)C(=O)O1 (stereo unspecified),5%,2%,-19%,-13,1%,11%
O=C1NC(Cc2ccccc2)c2nc3ccc(Cl)cc3c(=O)n2-c2ccc(Cl)cc21 (stereo unspecified),-6%,·,·,·,·,·
Cc1ccc(C)c(N2CCN(C(=O)c3ccccc3Br)CC2)c1,0%,-4%,16µM*,?,21µM*,-6%
SMILES,ALOX12 inh,HT1080NT lethal,TDP1 cell noCPT,IL-1B inflam inh,TDP1 cell CPT,HT1080 IDH1KD tx
Cc1cc(S(=O)(=O)N(C)CC2CCOCC2)ccc1F,21%,·,·,·,·,·
Cc1ccc(NS(=O)(=O)c2c(C)nc3sc(C)cn3c2=O)c(Cl)c1,7%,·,·,·,·,·
O=C(COc1ccc(Cl)cc1Cl)NCC1(N2CCOCC2)CCCCC1,-7%,-10%,21µM*,-65*,18µM*,-5%
NNc1nc(-c2ccccc2)nc2sc3c(c12)CCCC3,-20%,-18%,21µM*,-15,?,-11%
CCCn1ncc2c(Nc3ccc(C)c(C)c3)ncnc21,-16%,2%,?,-64*,?,-1%
CCOC(=O)C1(CC2CC2)CCN(C(=O)c2cccnc2C)CC1,95%,-5%,?,24,-21%,-3%
Cc1ccc(N(CN2CCCC2=O)C(=O)c2ccc(C)c(C)c2)cc1,-5%,6%,7.3µM*,-21,8.2µM*,0%
CCCCNC(=O)c1cc2n(n1)C(C(F)(F)F)CC(c1ccccc1)N2 (stereo unspecified),4%,-2%,-11%,-9,-24%,6%
COc1cc(F)c(S(=O)(=O)Nc2ccccc2-c2n[nH]c(C3CC3)n2)cc1OC,12%,·,·,·,·,·
Cc1nc(NC(=O)/C=C/c2ccco2)sc1C,-14%,-12%,5.8µM*,22,5.2µM*,?
COc1ccc(-c2cc3nccn3c(Nc3ncccc3C(N)=O)n2)cc1OC,1.4µM*,·,·,·,·,·
COc1ccc(N(CC(=O)N2CC=C(c3ccccc3)CC2)S(=O)(=O)c2c(C)noc2C)cc1,16%,7%,23µM*,9,?,-4%
COc1ccc(CNC(=O)c2ccc(N3CCC4(CC3)CC(c3ccc(Cl)cc3)=NO4)c(NC(=O)Cc3ccc(F)cc3)c2)cc1,-13%,3%,-6%,32,2%,-3%
Cc1ccc2cc(CCNC(=O)c3ccc(C)c([N+](=O)[O-])c3)c(=O)[nH]c2c1,?,-3%,?,-21,21µM*,-4%
O=C(NC(=S)Nc1ccc2c(c1)OCCO2)c1ccccc1,?,?,14µM*,-23,?,?
O=c1cc(CN2CCN(c3ccc(Cl)c(Cl)c3)CC2)c2ccccc2o1,-22%,-2%,15µM*,18,-88%,-16%
Cc1cccc(C)c1-n1nnnc1SCC(=O)N(Cc1ccco1)C1=CCCCC1,-52%,·,·,·,·,·
CN1C[C@@H]2C[C@H]1CN2c1cc2c(cc1F)c(=O)c(C(=O)O)cn2C1CC1,-7%[12.5 µM],·,6.7µM*,·,6.7µM*,·
CCc1cc2c(=O)c(-c3nc4ccccc4n3C)c(C)oc2c(CN2CCN(CCO)CC2)c1O,-16%,?,?,-4,16µM*,-4%
Cc1csc(-c2nc3ccccc3n2C(C(=O)NC(C)(C)C)c2ccccc2)c1 (stereo unspecified),11%,15%,29µM*,0,?,14%
CCCCC(=O)Nc1ccc2nc(SCC(=O)N3CCc4ccccc43)sc2c1,-10%,·,5.8µM*,·,15µM*,·
CN(C)c1ccc(/C=C/c2sc3ccccc3[n+]2Cc2ccccc2)cc1,·,·,0.1µM*,·,0.11µM*,·

# Screening results (PubChem BioAssay)
